Compounds with a hit are over-represented: about 11% of the library has one in this group of screens.
PNC assembly inh = blocks assembly of the perinucleolar compartment; PC3M PTB-GFP, PNC prevalence imaging, 16 h; stronger effect = lower value; activity change (PNC), negative = inhibition, % at 10 µM; actives 3.1% (n = 140,000);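 active = readout at or below -70, meaning at least 70% loss of cells showing the perinucleolar compartment, a nuclear body marking cancer cells; inconclusive = readout between -30 and a set limit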
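Read-out is percentage of cells bearing a perinucleolar compartment, from automated 20x imaging of fixed, Hoechst-stained PC3M PTB-GFP cells. Cells were seeded 4 h, then exposed 16 h to compound (23 nl of library stock) in duplicate plates.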
HTT cytoprotect = cytoprotection in Huntington HTT-Q103 PC12 cell model. PC12 HTT-Q103 induced, cytoprotection, ATP luminescence, 40 h. Potency, µM (top dose mostly 56.4 µM), actives largely listed as activators. actives 0.14% (n = 230,000); also: nearly all actives have a fitted effect of over 45% in size
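Readout: ATPlite luminescence (ATP level). Model: stable PC12, inducible Htt exon1 Q103-GFP. Inducer: tebufenozide, 100 nM final. Compounds: dose series. No G418 in medium.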
RGS12 GoLoco inh = RGS12 GoLoco-Gai1 interaction inhibition. actives 0.44% (n = 230,000). Gai1:RGS12 GoLoco peptide FP, rhodamine, 10 min. P63096. Potency, µM (highest dose often 61.6 µM), hits mostly inhibitors; active = well fitted inhibition curve with a large enough effect, not every such curve was filed as active; inactive = no such curve, though single readings can be large or run the other way; also: nearly all actives have a fitted effect of over 30% in size
Target sequence (P63096 whole entry, looked up): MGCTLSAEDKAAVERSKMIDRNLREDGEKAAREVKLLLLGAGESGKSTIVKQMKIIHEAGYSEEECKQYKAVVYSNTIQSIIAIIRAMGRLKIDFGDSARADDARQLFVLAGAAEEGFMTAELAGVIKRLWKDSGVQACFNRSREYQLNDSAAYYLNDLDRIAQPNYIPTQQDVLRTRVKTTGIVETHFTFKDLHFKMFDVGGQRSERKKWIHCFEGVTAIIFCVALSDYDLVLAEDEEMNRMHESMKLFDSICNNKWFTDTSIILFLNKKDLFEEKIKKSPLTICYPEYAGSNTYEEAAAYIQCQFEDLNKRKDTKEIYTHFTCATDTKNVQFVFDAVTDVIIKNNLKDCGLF
HttQ103 aggreg = reduces HttQ103-GFP aggregates in PC12 cells; actives 1.1% (n = 220,000); PC12 HttQ103-GFP aggregates, Acumen cytometry, 40 h; Potency, µM (doses to about 46.1 µM), hits mostly inhibitors; also: nearly all actives have a fitted effect of over 60% in size
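PC12 cells stably carrying ecdysone-inducible HTT exon 1 Q103–GFP were induced with tebufenozide (100 nM final) and treated with library compounds in titration. GFP aggregates in lysates were counted by laser scanning cytometry.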
HPGD inh = HPGD (human) dehydrogenase inhibition; P15428; purified HPGD, NADH fluorescence kinetic, PGE2 substrate; Potency, µM, usual class: inhibitors; actives 4.3% (n = 150,000); active = well fitted inhibition curve with a large enough effect, not every such curve was filed as active; inconclusive = small, poorly fitted or top-dose-only effect, or another doubt; inactive = no such curve, though single readings can be large or run the other way
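NADH formation kinetics: reaction with 30 uM PGE2 and 1 mM NAD+ (final), 20 nM enzyme, Tris-HCl pH 8 with Tween 20, after 15 min compound preincubation at room temperature. Fluorescence change, last versus first of five reads.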
ALDH1A1 inh = ALDH1A1 (human) enzyme inhibition; P00352; Purified ALDH1A1, NADH fluorescence, propionaldehyde substrate; Potency, µM (titrated, usually from 75.3 µM), hits mostly inhibitors; actives 7.3% (n = 220,000); AID 1030; active = well fitted inhibition curve with a large enough effect, not every such curve was filed as active; inconclusive = small, poorly fitted or top-dose-only effect, or another doubt; inactive = no such curve, though single readings can be large or run the other way
Numbers stand for hits; . = inactive; ? = inconclusive; / = no result given; [ ] = dose if it differs, or a comment. Unless noted, calls follow the shape of the dose curve; as a rule, active = well fitted curve in the direction sought with a large enough effect; inconclusive = small, poorly fitted or top-dose-only effect, or another doubt; inactive = no such curve, though single readings can be large; an effect the other way counts as inactive or inconclusive.

SMILES	PNC assembly inh	HTT cytoprotect	RGS12 GoLoco inh	HttQ103 aggreg	HPGD inh	ALDH1A1 inh
O=C(/C=C/c1ccco1)NCc1ccc2c(c1)OCO2	/	.	.	.	/	20µM
CCc1ccc2nc(Nc3ccc(OC)cc3OC)c(C#N)cc2c1	/	.[10 µM]	.	.[9.22 µM]	/	.
Cc1ccc(OCC(=O)c2cc(C)n(C)c2C)c([N+](=O)[O-])n1	-121	.[10 µM]	.	.	.	.
C#CCn1cc(/C=N/NC(=O)COc2cccc3cccnc23)c2ccccc21	.	.[10 µM]	0.79µM	.	.	10µM
O=C(CCCCn1c(=O)c2ccccc2n(Cc2ccccc2)c1=O)NC1CCN(Cc2ccccc2)CC1	/	.	.	.	/	.
Cc1[nH]n(-c2ccccc2)c(=O)c1C(c1ccc(C(=O)O)cc1)c1c(C)[nH]n(-c2ccccc2)c1=O	.	/	.	.	?	?
CN1C(=S)N(c2ccccc2)C(=O)/C1=C/c1ccco1	?	.[0.074 µM]	.	.	.	13µM
CCn1c2ccc(/C(C)=N\O)cc2c2cc(/C(C)=N\O)ccc21	.	.	.	?	2.82µM	.
COc1ccccc1-n1c(-c2ccccc2)c[nH]c1=S	/	.[10 µM]	.	.	/	2.51µM
COC(=O)NC(CC(C)=O)c1cccc(F)c1 (configuration not stated)	/	.[10 µM]	/	/	/	.[13.5 µM]
O=C1N=C(N2CCCCC2)S/C1=C/C1=Cc2ccccc2OC1	/	.	.	.	/	28.2µM
O=C(O)c1ccc(N2CC3CC(C2)c2cccc(=O)n2C3)c(NC(=S)Nc2ccc(Cl)cc2Cl)c1 (configuration not stated)	/	.	.	.	/	16µM
CCc1c(C)c2cc(Cl)c(O)c(CN(C)C)c2oc1=O	.	.[0.074 µM]	.	3.2µM	?	?
O=C(C1CCCN(S(=O)(=O)c2ccc(F)cc2)C1)N1CCCC1 (configuration not stated)	.	.	.	.	.	.
CCOC(=O)c1cnc(SC)nc1Sc1ccccc1Cl	-104	.	.	.	16µM	.
COC(=O)c1c(NC(=O)c2cccnc2)sc(C(=O)N(C)C)c1C	.	1.3µM	.	.	.	.
N#CCCn1c(=O)c(-c2ccc(Cl)cc2)nc2cnc(OCc3ccccc3)nc21	/	.	.	/	?	?
COC(=O)c1cnn(-c2ccccc2)c1-n1cccc1C=O	/	.	.	.	/	?
Cc1ccc(COc2ccsc2C(=O)NN)cc1	/	.[10 µM]	.	.	/	6.3µM
O=C(Nc1ccc(O)c2c(=O)cc(-c3ccccc3Cl)oc12)c1ccccc1Cl	.	/	.	.	.	.
O=C(CN1C(=O)NC2(CCCC2)C1=O)N1CCN(C(=O)c2ccco2)CC1	.	.[10 µM]	.	.	.	.
O=C(Nc1ccc(S(=O)(=O)N2CCc3ccccc32)cc1)c1ccc2c(c1)OCO2	?	.[10 µM]	.	?	.	18µM
Cc1nn(-c2ccccc2)c2c1C(=O)N(c1ccccc1)C(=O)C(C)(C)C2	.	.	.	.	.	12.6µM
CSc1nc(C)cc(Nc2ccc(O)c(CN3CCCCC3)c2)n1	/	.[10 µM]	.[14.2 µM]	/	.	.[13.5 µM]
CC1=NN(/C(=N\c2nnc(C)s2)Nc2ccc(C(C)(C)C)cc2)[C@H](c2ccc(C)cc2)S1	.	.[10 µM]	.	?	.	?
SMILES	PNC assembly inh	HTT cytoprotect	RGS12 GoLoco inh	HttQ103 aggreg	HPGD inh	ALDH1A1 inh
O=C(/C=C/c1cn(-c2ccccc2)nc1-c1cccc(Cl)c1)N1CCN(c2ccccn2)CC1	/	.	.	.[9.22 µM]	/	.
O=[N+]([O-])c1cccc(C(=Nc2ccccc2)NO)c1	.	.[10 µM]	.	.	.	.
O=C(CSCc1ccccc1Cl)NN=C1CCCCCC1	?	.[10 µM]	.	.	.	22µM
Cc1ccc(NCc2ccccc2OCc2ccccc2F)cc1	.	.	.	?	.	.
Cc1ccc(S(=O)(=O)N2CCN(c3nc(C)c4c(c3C#N)CC(C)(C)OC4)CC2)cc1	.	.	/	.	/	?
CCNc1nc(SC(C)C(=O)OC)nc(N2CCOCC2)n1 (configuration not stated)	.	.	.	.	.	19µM
CCCN=Cc1c(CCC)[nH]n(-c2nc3ccccc3s2)c1=O	.	.	.	.	.	14.1µM
Cc1cc(/C=C2/SC(=O)NC2=O)c(C)n1-c1ccc(N2CCOCC2)cc1	?	.[0.074 µM]	.	.	8.9µM	.
Fc1cccc(NC(=S)Nc2cccnc2)c1	/	.	.	.	/	.
Cc1ccc(C(c2nnnn2CC2CCCO2)N2CCN(C(=O)c3ccco3)CC2)cc1 (configuration not stated)	.	.[10 µM]	.	.	.	15.8µM
O=C(Nc1ccncc1)C1CCN(S(=O)(=O)c2cccs2)CC1	/	.	.	.	/	.
